Reference: PubChem BioAssay AID1159580 (chemical genetic matrix, 2015)
Screen size: about 5,500 compounds; about 2,000 (36%) were called active. Roughly 18% stayed inconclusive and do not appear here. Cut-off read from the data, not from the text of the source: active = normalized growth mostly below about 0.91 (no sharp cut-off); inconclusive = no clear call, values can overlap the other calls; inactive = mostly above about 0.92. This is one part of the list.

Test: chemical genetic growth profiling, strain panel (AID 1159580);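 note: tested at 20 µM; growth read once vehicle control cultures reached saturation at 30 °C; 1 = growth at the plate median or of vehicle wells; lower values mean less growth of the strain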
Settings: S. cerevisiae deletion strains, growth OD

Measured: normalized growth

CCOC(=O)c1oc2c(OC)c(O)cc(O)c2c(=O)c1-c1cc(OC)c(OC)c(OC)c1
active: locus YDR137W, strain rgp1, stronger effect = lower value 0.799 | locus YLR262C, strain YPT6 (second series), stronger effect = lower value 0.82
inactive: locus YAL021C, strain ccr4, stronger effect = lower value 0.985 | locus YAL026C, strain drs2, stronger effect = lower value 0.974 | locus YAL030W, strain snc1, stronger effect = lower value 0.968 | locus YBL061C, strain skt5, stronger effect = lower value 0.976 | locus YBR009C, strain hhf1, stronger effect = lower value 0.972 | locus YBR023C, strain chs3, stronger effect = lower value 0.972 | locus YBR171W, strain sec66, stronger effect = lower value 0.956 | locus YBR231C, strain swc5, stronger effect = lower value 0.974 | locus YBR279W, strain paf1, stronger effect = lower value 0.987 | locus YCL011C, strain gbp2, stronger effect = lower value 0.976 | locus YCL016C, strain dcc1, stronger effect = lower value 0.977 | locus YCL061C, strain MRC1, stronger effect = lower value 0.966 | locus YCL069W, strain vba3, stronger effect = lower value 0.989 | locus YCR088W, strain abp1, stronger effect = lower value 0.972 | locus YDL005C, strain med2, stronger effect = lower value 0.993 | locus YDL040C, strain nat1, stronger effect = lower value 0.983 | locus YDR001C, strain nth1, stronger effect = lower value 0.982 | locus YDR069C, strain doa4, stronger effect = lower value 0.991 | locus YDR159W, strain sac3, stronger effect = lower value 0.973 | locus YDR195W, strain ref2 1.05 | locus YDR297W, strain sur2, stronger effect = lower value 0.979 | locus YDR334W, strain swr1, stronger effect = lower value 0.98 | locus YDR335W, strain msn5, stronger effect = lower value 0.971 | locus YDR392W, strain spt3, stronger effect = lower value 0.878 | locus YEL003W, strain gim4, stronger effect = lower value 0.978 | locus YEL037C, strain rad23, stronger effect = lower value 0.98 | locus YEL061C, strain CIN8 (second series), stronger effect = lower value 0.978 | locus YER015W, strain faa2, stronger effect = lower value 0.986 | locus YER016W, strain bim1, stronger effect = lower value 0.969 | locus YER111C, strain swi4, stronger effect = lower value 0.989 | locus YER155C, strain BEM2 (second series), stronger effect = lower value 0.947 | locus YFR010W, strain ubp6, stronger effect = lower value 0.986 | locus YGL167C, strain pmr1, stronger effect = lower value 0.957 | locus YGL173C, strain kem1, stronger effect = lower value 0.965 | locus YGL227W, strain vid30, stronger effect = lower value 0.959 | locus YGL240W, strain doc1, stronger effect = lower value 0.948 | locus YGL253W, strain hxk2, stronger effect = lower value 0.974 | locus YHR013C, strain ard1, stronger effect = lower value 1.01 | locus YHR027C, strain rpn1, stronger effect = lower value 0.985 | locus YHR142W, strain chs7, stronger effect = lower value 0.955 | locus YJL092W, strain hpr5, stronger effect = lower value 0.973 | locus YJL095W, strain BCK1 (second series), stronger effect = lower value 0.975 | locus YJL115W, strain asf1, stronger effect = lower value 0.986 | locus YJL129C, strain trk1, stronger effect = lower value 0.977 | locus YJL154C, strain vps35, stronger effect = lower value 0.984 | locus YJL164C, strain tpk1, stronger effect = lower value 0.964 | locus YJL166W, strain qcr8, stronger effect = lower value 0.975 | locus YJL187C, strain SWE1, stronger effect = lower value 0.985 | locus YKL160W, strain elf1, stronger effect = lower value 0.966 | locus YKR026C, strain gcn3, stronger effect = lower value 0.97 | locus YKR091W, strain srl3, stronger effect = lower value 0.973 | locus YLL001W, strain dnm1, stronger effect = lower value 0.98 | locus YLL026W, stronger effect = lower value 0.968 | locus YLL041C, strain sdh2, stronger effect = lower value 0.974 | locus YLR027C, strain aat2, stronger effect = lower value 0.972 | locus YLR221C, strain rsa3, stronger effect = lower value 0.972 | locus YLR258W, strain gsy2, stronger effect = lower value 0.969 | locus YLR320W, strain mms22, stronger effect = lower value 0.901 | locus YLR342W, strain FKS1, stronger effect = lower value 0.971 | locus YLR357W, strain rsc2, stronger effect = lower value 1 | locus YLR370C, strain arc18, stronger effect = lower value 0.972 | locus YLR384C, strain iki3, stronger effect = lower value 0.982 | locus YML120C, strain ndi1, stronger effect = lower value 0.973 | locus YMR058W, strain fet3, stronger effect = lower value 0.976 | locus YMR125W, strain sto1, stronger effect = lower value 0.985 | locus YMR129W, stronger effect = lower value 0.978 | locus YMR205C, strain PFK2, stronger effect = lower value 0.933 | locus YMR231W, strain pep5, stronger effect = lower value 0.997 | locus YNL071W, strain lat1, stronger effect = lower value 0.959 | locus YNL209W, strain ssb2, stronger effect = lower value 0.98 | locus YNL248C, strain rpa49, stronger effect = lower value 0.958 | locus YNL322C, strain KRE1 (second series), stronger effect = lower value 0.971 | locus YNR049C, strain mso1, stronger effect = lower value 0.974 | locus YOR001W, strain rrp6, stronger effect = lower value 0.969 | locus YOR070C, strain gyp1, stronger effect = lower value 0.973 | locus YOR080W, strain dia2, stronger effect = lower value 0.985 | locus YOR083W, strain WHI5, stronger effect = lower value 0.965 | locus YOR106W, strain vam3, stronger effect = lower value 0.975 | locus YOR265W, strain rbl2, stronger effect = lower value 0.974 | locus YOR270C, strain vph1, stronger effect = lower value 0.915 | locus YOR290C, strain snf2, stronger effect = lower value 0.959 | locus YPL051W, strain arl3, stronger effect = lower value 0.963 | locus YPL078C, strain atp4, stronger effect = lower value 0.973 | locus YPL106C, strain sse1, stronger effect = lower value 0.997 | locus YPL240C, strain hsp82, stronger effect = lower value 0.964
